Screening results as filed in PubChem BioAssay.
A selection: hits, their analogues and other compounds. The true share with any hit is near 5.3%.
MT1-MMP txn act: MT1-MMP promoter reporter activation – cell-based, luciferase luminescence, primary screen; 86,000 tested, 0.16% active; activation factor at 10 µM; HT1080 MT1-MMP promoter luciferase reporter, overnight; hits give high values;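 active = activation factor of at least 2 for MT1-MMP transcription at 10 µM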
Measles CPE: compounds protecting cells from measles virus cytopathic effect, primary screen, measles RdRp inhibitor project, single point, MLSMR library, absorbance; Measles virus-infected cells, CPE protection; protection (pct of control), % at 4 µM; 140,000 tested, 1.5% active; AID 841, 2007; in the data active = protection mostly above about 24%, no sharp cut-off; inactive = mostly below about 26%
PostGolgi ctrl: growth inhibition of yeast control strain, primary screen, counter-screen for post-Golgi transport modulator project | efflux-deficient yeast background strain, growth absorbance A615, 16 h | inhibition, % at 10 µM | 98,000 tested, 5% active | AID 738, 2007
PostGolgi yeast: phenotypic screen on post-Golgi transport, primary screen; AID 739, 2007; post-Golgi transport phenotypic cell assay; inhibition, % at 10 µM; 98,000 tested, 0.9% active;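 also: yeast cells grown in 1536-well plates; yeast grown about 18 h at 30C before absorbance read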
Numbers without * were called inactive; . = no result shown. Rule as the data show it, unless noted: active = inhibition above about 30%; inactive = the rest.

SMILES	MT1-MMP txn act	Measles CPE	PostGolgi ctrl	PostGolgi yeast
Cc1cc(C)nc(Nc2n[nH]c(-c3ccccc3Br)n2)n1	1.4	10	14	1
COc1ccc(NC(=O)/C(Cl)=C(/Cl)S(=O)(=O)Cc2ccc(C)cc2)cn1	.	-1	84*	97*
CC1=CC(C)(C)N(S(=O)(=O)c2ccc(C)cc2)c2ccccc21	0.4	-1	32*	-7
CC(C)c1ccc(CN2CCC(C(=O)NCc3cccnc3)CC2)cc1	1.1	3	4	2
CCCn1nnc(NC(=O)C(C)Oc2ccc(Cl)cc2Cl)n1 (configuration not stated)	1.1	47*	7	-1
Cc1ccc(C(=O)Nc2ccccc2C(=O)N2CC3(C)CC2CC(C)(C)C3)cc1 (configuration not stated)	.	24	41*	2
CCOc1ccc(-n2nnnc2-c2nc3ccccc3s2)cc1	.	26*	.	.
Cc1cccc(N2CCN(C(=O)c3cc4c(=O)n(C)c5ccccc5c4n3C)CC2C)c1 (configuration not stated)	1.2	16	37*	-2
Cc1ccc(S(=O)(=O)Oc2ccc(C3C4=C(CCCC4=O)N(CCC(=O)O)C4=C3C(=O)CCC4)cc2Cl)cc1	.	4	.	.
CCOC(=O)c1c(C)nn(Cc2cccc(Cl)c2)c1N	1.1	14	24	-2
CCOCCCNC(=O)C(c1ccc(Cl)cc1)N1CCN(C(=O)c2ccco2)CC1 (configuration not stated)	1	12	-6	-3
CN1CCN(C(=O)CCc2nc3ccccc3n2-c2ccccc2)CC1	.	5	.	.
CCOC(=O)c1ccc(NC(=O)CCC(=O)OC)cc1	1.2	12	30*	0
CCOC(=O)C(NC(C)=O)(Nc1ccc(S(=O)(=O)Nc2onc(C)c2C)cc1)C(F)(F)F (configuration not stated)	1.1	24	-4	35*
CCCn1c(SCC(=O)Nc2sc(C)c(C)c2C(=O)OCC)nc2c1c(=O)n(C)c(=O)n2C	0.9	31*	3	-7
CCCCCn1c(SCC2CCCO2)nc2cc(C(=O)N3CCC(C(N)=O)CC3)ccc2c1=O (configuration not stated)	1.2	55*	-2	-4
c1ccc(-c2nc3c(ccc4ccccc43)[nH]2)nc1	2.3*	13	.	.
C=CCNc1nc(-c2cccc(OC)c2O)nc2ccccc12	1.2	14	17	-3
O=S(=O)(Nc1ccc(N2CCCCC2)cc1)c1ccc(F)c(F)c1	.	3	.	.
C=CCn1c2ccccc2c2nnc(SCN3C(=O)c4ccccc4C3=O)nc21	.	5	28	39*
CC1=C(C(=O)Nc2ccc(C)cc2C)C(c2ccc(Cl)cc2)n2nc(C(=O)OC(C)C)nc2N1 (configuration not stated)	.	3	.	.
COC(=O)[C@@]1(Cc2ccc(F)cc2)[C@@H]2C(=CC(=O)[C@H]2CC(=O)C(=O)N(C)C)CN1C(=O)c1ccccc1	1.1	.	.	.
CS(=O)(=O)Nc1ccc2c(c1)C(=O)OC2	1.1	53*	3	11
COc1ccc2c(=O)c(-c3cnn(-c4ccccc4)c3)c(C)oc2c1	1.1	4	10	34*
O=C(Nc1ccccc1)c1ccsc1	.	21	.	.
SMILES	MT1-MMP txn act	Measles CPE	PostGolgi ctrl	PostGolgi yeast
c1ccc(CN2c3ccccc3-c3nc4ccccc4n3C2c2ccccn2)cc1 (configuration not stated)	1.1	36	43*	9
CN(Cc1ccccc1)Cc1nc2c(c(=O)n(C)c(=O)n2C)n1Cc1ccc(F)cc1	1.2	13	27	-11
Cc1noc(/C=C/c2ccco2)c1S(=O)(=O)N1CCC(C(=O)N2CCc3ccccc3C2)CC1	1.2	6	39*	1
O=C(CCCn1c(=S)[nH]c2cc3c(cc2c1=O)OCO3)N1CCN(c2ccc(F)cc2)CC1	0.9	11	8	-2
CCn1c(SCC(=O)Nc2nc(-c3ccccc3)cs2)nnc1-c1ccccc1O	.	19	42*	3
COc1ccc(NC(=O)c2ccc(COCC(F)(F)C(F)F)cc2)cc1OC	.	13	.	.
Sc1oc(-c2ccccc2)cc1C=Nc1ccccc1	1.8	10	5	-5
COc1ccccc1N1CCN(C(=O)CSc2nc3ccccc3o2)CC1	1.6	4	8	33*
O=S(=O)(Nc1cccnc1)c1ccc(Cl)cc1	1.1	16	8	-1
Cc1cc(C(C)(C)C)oc1C(=O)N(CC(=O)NC1CCCC1)Cc1ccc(F)cc1	.	4	8	-4
COc1ccc(N2CCN(C(=O)Nc3ccc(S(=O)(=O)N(C)C)cc3)CC2)cc1	.	14	-10	-2
CC(=O)CCN1CCOCC1	1	94*	-5	2
Cn1ncc(Br)c1C(=O)NC12CC3CC(CC(C3)C1)C2	.	4	.	.
O=C(c1ccco1)N1CCC(c2nc(-c3ccccc3Cl)no2)CC1	1	5	14	5
O=C(Oc1ccc2c(c1)O/C(=C\c1ccncc1)C2=O)c1ccccc1	.	40*	.	.
CC(=O)N1CC=CC1(CC(C)C)C(=O)NCC1CC1 (configuration not stated)	1	.	.	.
CCOC(=O)C1=C(Cc2ccc(F)cc2)C(=O)c2ccccc2C1=O	1.1	11	24	0
O=C(NC(=S)N1CCCc2ccccc21)c1ccc(Cl)cc1	.	23	.	.
Cc1ccc(C(=O)N/N=C/c2ccc3c(c2)OCO3)o1	.	12	.	.
Cc1cc(N2C(=O)CCC2=O)ccc1NC(=O)c1cccs1	1.2	2	4	4
COC(=O)[C@@]1(Cc2ccc(F)cc2)[C@H]2c3cc(C(=O)N(C)C)n(Cc4ccc(OC(F)(F)F)cc4)c3C[C@H]2CN1C(=O)c1ccccc1	1.1	10	.	.
COc1ccc(-c2[nH]ncc2/C=N\NS(=O)(=O)c2ccc(Cl)cc2)cc1	.	9	31*	1
CC1(C)Cc2c(cnn2-c2ccccc2)-c2c1c1ccccc1n2CC(O)CBr (configuration not stated)	1.3	13	44*	23
CN(C)S(=O)(=O)c1ccc(NC(=O)N2CCN(c3ccccc3)CC2)cc1	.	40*	2	-2
COc1ccc2[nH]c(=O)c(CN(Cc3cccnc3)C(=O)Nc3ccccc3)cc2c1	1	8	94*	105*
SMILES	MT1-MMP txn act	Measles CPE	PostGolgi ctrl	PostGolgi yeast
COC(=O)[C@@H]1C[C@H]1[C@@H](NS(=O)(=O)c1ccc(-c2ccccc2)cc1)c1ccccc1	1.2	.	.	.
O=C(/C(C=Nc1ccc(F)cc1)=C(/O)c1ccco1)C(F)(F)F	.	12	.	.
CN(C)c1ccc(C2SCCN2C(=O)c2ccc([N+](=O)[O-])cc2)cc1 (configuration not stated)	.	3	.	.
O=C(CSc1ccc(Cl)cc1)N1CCN(c2ccc([N+](=O)[O-])cc2Cl)CC1	.	4	78*	82*
CC(C)c1ccc(C2C3CSCC=C3C(C#N)=C(N)C2(C#N)C#N)cc1 (configuration not stated)	1.4	5	-2	74*
Cc1ccc(-c2nnc3ccc(SCC(=O)Nc4cc(C)on4)nn23)cc1	1.3	8	3	-3
COc1ccc(Cl)cc1S(=O)(=O)N1CCN(C(=O)c2ccco2)CC1	1.2	37	1	-4
O=C(c1cc2sccc2n1Cc1ccccc1)N1CCN(c2nc3ccccc3s2)CC1	1	15	41*	9
Cc1cc(C)n(-c2ccc(C(=O)OCC(=O)NC(c3ccccc3)c3ccccc3)cc2)n1	.	51*	.	.
COC(=O)[C@@]1(Cc2ccccc2)[C@@H]2C(=CC(=O)[C@H]2CC(=O)C(=O)N(C)C)CN1C(=O)c1ccccc1	1.1	82*	.	.
